Giardia FBPA inh-1: qHTS Assay for Inhibitors of Fructose-1,6-bisphosphate Aldolase from Giardia Lamblia; AID 2451, 2010; Potency, µM (series often up to 59.6 µM), without a hit: top-dose activity, negative = inhibition, most hits filed as inhibitors; purified Giardia FBPA; A8B2U2; actives 0.71% (n = 290,000); note: % is set by controls: 0 for no effect and ±100 for the full control effect; nearly all actives have a fitted effect of over 55% in size
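Giardia FBPA (40 nM reagent) was preincubated 10 min at RT with compound (up to 57.5 uM final), then substrate plus GAPDH/TPI/NAD/arsenate coupling system with diaphorase/resazurin was added; resorufin fluorescence (525/598 nm) was read after 20 min.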
RE007 growth inh: qHTS Assay for Inhibitors of the HIV-1 protein Vpr. S. pombe RE007 Vpr strain, BacTiter-Glo ATP luminescence, 24 h. Potency, µM (doses to about 92.2 µM), without a hit: at the top dose activity change, negative = less growth, most hits filed as inhibitors. actives 0.21% (n = 360,000); active = well fitted falling curve with a large enough effect; inconclusive = small, poorly fitted or top-dose-only effect; inactive = no such curve, though single readings can be large or run the other way; note: % is set by controls: 0 for no effect and ±100 for the full control effect; nearly all actives have a fitted effect of over 50% in size
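Fission yeast strain RE007, carrying one chromosomally integrated HIV-1 vpr copy, was seeded at OD 0.01 in PMG+AL medium with 23 nL pinned compound. After 24 h at 30 °C and 99% humidity, viability was read by BacTiter-Glo luminescence.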
LmPK inh: qHTS Assay for Inhibitors of Leishmania Mexicana Pyruvate Kinase (LmPK) | actives 0.37% (n = 290,000) | Q27686 | purified LmPK, Kinase-Glo ATP luminescence, 1 h | AID 1721, 2009 | Potency, µM (series often up to 57.5 µM), without a hit: at the top dose activity change, negative = inhibition, hits mostly inhibitors; note: % is set by controls: 0 for no effect and ±100 for the full control effect
Target sequence (Q27686 whole entry, looked up): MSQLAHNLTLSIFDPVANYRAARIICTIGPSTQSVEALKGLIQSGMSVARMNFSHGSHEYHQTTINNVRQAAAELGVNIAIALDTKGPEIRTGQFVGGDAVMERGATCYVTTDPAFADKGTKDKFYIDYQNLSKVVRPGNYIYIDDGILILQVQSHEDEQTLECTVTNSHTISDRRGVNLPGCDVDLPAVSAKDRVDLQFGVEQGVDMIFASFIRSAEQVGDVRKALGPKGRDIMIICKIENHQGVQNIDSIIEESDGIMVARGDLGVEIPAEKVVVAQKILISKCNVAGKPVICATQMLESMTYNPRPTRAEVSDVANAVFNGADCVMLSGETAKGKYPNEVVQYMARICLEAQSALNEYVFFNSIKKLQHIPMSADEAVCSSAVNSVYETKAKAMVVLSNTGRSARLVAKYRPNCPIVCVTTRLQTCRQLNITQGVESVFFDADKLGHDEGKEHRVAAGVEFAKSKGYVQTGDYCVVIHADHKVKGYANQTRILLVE
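Purified LmPK (0.1 nM) with 0.5 mM PEP and 0.1 mM ADP in imidazole buffer pH 7.2 with MgCl2/KCl, 1 h at room temperature. ATP formed was read by luciferase luminescence and normalized to no-enzyme and uninhibited controls.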
TbPYK inhibitor: qHTS of Trypanosoma Brucei Inhibitors | pyruvate kinase (Trypanosoma brucei), Q57TT1 | TbPYK enzyme, Kinase-Glo Plus ATP luminescence, 45 min | Potency, µM (series often up to 76.8 µM), for inactives: at the top dose activity, negative = inhibition, usual class: inhibitors | actives 0.12% (n = 410,000); note: % is set by controls: 0 for no effect and ±100 for the full control effect; nearly all actives have a fitted effect of over 50% in size
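Luminescence from Kinase-Glo Plus, added after a 45-minute room-temperature reaction, served as the end-point read-out. The enzyme and substrate were preincubated with compound before ADP (130 uM final) initiated turnover. Concentration-effect curves came from normalized qHTS data.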
SARS PLpro yeast: qHTS of Yeast-based Assay for SARS-CoV PLP | S. cerevisiae expressing SARS-CoV PLpro, growth rescue | Potency, µM (titrated, usually from 32.9 µM), for inactives: at the top dose activity, positive = growth rescue, actives largely listed as activators | actives 0.19% (n = 330,000); calls by dose curve; note: 0% is about no effect; nearly all actives have a fitted effect of over 55% in size
Giardia growth: qHTS Assay for Inhibitors of Fructose-1,6-bisphosphate Aldolase from Giardia Lamblia: Giardia lamblia growth inhibition; shares compounds with Giardia FBPA inh-1; Giardia lamblia trophozoite growth inhibition; Potency, µM (top dose mostly 57.5 µM), for inactives: top-dose activity change, negative = inhibition, usual class: inhibitors; actives 5% (n = 1,500); AID 2785, 2010;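 note: trophozoites exposed to compound for 48 h at 37 °C; % is set by controls: 0 for no effect and ±100 for the full control effect; nearly all actives have a fitted effect of over 70% in size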
Mammalian tox: qHTS Assay for Inhibitors of Fructose-1,6-bisphosphate Aldolase from Giardia Lamblia: Mammalian cellular toxicity; AID 2786, 2010; Potency, µM (series often up to 57.5 µM), for the others: at the top dose viability change, negative = toxicity, actives largely listed as inhibitors; shares compounds with Giardia FBPA inh-1; mammalian cell viability counter-screen, qHTS; actives 4% (n = 1,500);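 note: Chinese hamster ovary cells used as mammalian cytotoxicity surrogate; viability measured as cellular ATP by luminescence; compound exposure lasted 48 h before reading; % is set by controls: 0 for no effect and ±100 for the full control effect; nearly all actives have a fitted effect of over 60% in size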
Giardia FBPA inh-2: qHTS Assay for Inhibitors of Fructose-1,6-bisphosphate Aldolase from Giardia Lamblia: Primary screen confirmation; shares compounds with Giardia FBPA inh-1; purified Giardia aldolase enzyme activity, qHTS; Potency, µM (doses to about 57.5 µM), for the others: at the highest dose activity change, negative = inhibition, actives largely listed as inhibitors; actives 5% (n = 1,500); note: % is set by controls: 0 for no effect and ±100 for the full control effect; nearly all actives have a fitted effect of over 45% in size
Rabbit FBPA inh: qHTS Assay for Inhibitors of Fructose-1,6-bisphosphate Aldolase from Giardia Lamblia: Rabbit FBPA Selectivity | shares compounds with Giardia FBPA inh-1 | actives 4% (n = 1,500) | Potency, µM (doses to about 57.5 µM), inactives show top-dose activity, negative = inhibition, hits mostly inhibitors | Rabbit muscle FBPA enzyme inhibition, selectivity counter-screen; note: % is set by controls: 0 for no effect and ±100 for the full control effect; nearly all actives have a fitted effect of over 60% in size
GAPDH coupling: qHTS Assay for Inhibitors of Fructose-1,6-bisphosphate Aldolase from Giardia Lamblia: Coupling assay counterscreen confirmation; shares compounds with Giardia FBPA inh-1; GAPDH coupling enzyme counterscreen, biochemical, qHTS; Potency, µM (highest dose often 57.5 µM), without a hit: at the highest dose activity change, negative = inhibition, most hits filed as inhibitors; actives 6% (n = 1,500); note: % is set by controls: 0 for no effect and ±100 for the full control effect; nearly all actives have a fitted effect of over 55% in size
An asterisk follows results filed as active; [ ] = another dose, or the depositor's remark. An excerpt weighted towards active compounds, which were near 1.1% of everything screened. Unless noted, calls come from the whole dose curve; as a rule, active = well fitted curve in the direction sought with a large enough effect; inconclusive = small, poorly fitted or top-dose-only effect, or another doubt; inactive = no such curve, though single readings can be large; an effect the other way counts as inactive or inconclusive. Potency is the fitted concentration of half-maximal effect.

How did Cc1ccc(/C=N/Nc2cn[nH]c(=O)n2)o1 do in these assays?
Giardia FBPA inh-1: 18µM*; RE007 growth inh: -9%; LmPK inh: -1%; TbPYK inhibitor: -9%; SARS PLpro yeast: 0%; Giardia growth: 11%[10.4 µM]; Mammalian tox: 4%; Giardia FBPA inh-2: -7%; Rabbit FBPA inh: 0%; GAPDH coupling: -2%

How did CCC(C)C1OC2(C=CC1C)CC1CC(C/C=C(\C)C(OC3CC(OC)C(OC4CC(OC)C(NC(C)=O)C(C)O4)C(C)O3)C(C)/C=C/C=C3\COC4C(O)C(C)=CC(C(=O)O1)C34O)O2 (stereo unspecified) (tested in a mixture with another compound) do in these assays?
TbPYK inhibitor: -5%

What do the screens show for `O=C(CN1CCN(Cc2ccc(F)cc2)CC1)Nc1nc2ccccc2s1`?
Giardia FBPA inh-1: 14µM*; RE007 growth inh: -6%; LmPK inh: 17%; TbPYK inhibitor: 0%; SARS PLpro yeast: -6%; Giardia growth: -29%; Mammalian tox: 1%; Giardia FBPA inh-2: 10%; Rabbit FBPA inh: 1%; GAPDH coupling: 14%

How did Cc1ccc(CC(=O)N2CCN(Cc3ccccc3)CC2)cc1 do in these assays?
Giardia FBPA inh-1: -1%; RE007 growth inh: -9%; LmPK inh: 0%; TbPYK inhibitor: 2%; SARS PLpro yeast: 0%

Results for c1ccc(-c2ccccc2OCCOCCN2CCNCC2)cc1 ?
Giardia FBPA inh-1: 20µM*; RE007 growth inh: 22%; LmPK inh: -4%; TbPYK inhibitor: 0%; SARS PLpro yeast: 0%; Giardia growth: inconclusive; Mammalian tox: 6%; Giardia FBPA inh-2: -3%; Rabbit FBPA inh: 3%; GAPDH coupling: -16%

What do the screens show for `NNC(=O)c1sc2nc(N3CCOCC3)c3c(c2c1N)CCCC3`?
Giardia FBPA inh-1: 0%; RE007 growth inh: -11%; LmPK inh: -2%; TbPYK inhibitor: -4%; SARS PLpro yeast: 0%

What do the screens show for `Oc1ccc(C2C[C@H]3CC[C@@H]2C3)cc1O` (stereo partly specified)?
Giardia FBPA inh-1: 28µM*; RE007 growth inh: 2%; LmPK inh: inconclusive; TbPYK inhibitor: inconclusive; SARS PLpro yeast: -3%; Giardia growth: -18%; Mammalian tox: -5%; Giardia FBPA inh-2: 14µM*; Rabbit FBPA inh: 32µM*; GAPDH coupling: 32µM*

How did Cc1ccc(CNC(=O)c2c(-c3cccc(Br)c3)noc2C)o1 do in these assays?
TbPYK inhibitor: -16%

How did CCc1nnc(NC(=O)CN2CC(C)OC(C)C2)s1 (stereo unspecified) do in these assays?
Giardia FBPA inh-1: 3.5µM*; RE007 growth inh: -8%; LmPK inh: -1%; TbPYK inhibitor: -7%; SARS PLpro yeast: 4%; Giardia growth: 14%[10.4 µM]; Mammalian tox: -6%; Giardia FBPA inh-2: 3%; Rabbit FBPA inh: 7%; GAPDH coupling: 7%

What do the screens show for `O=C(NCc1cccc(Cl)c1)c1cnc(N2CCCCC2)c2ccccc12`?
TbPYK inhibitor: -2%

Results for O=C(O)CCn1c(=O)c2cccn2c2cccnc21 ?
TbPYK inhibitor: -6%

How did Cc1ccc(Cn2c(=O)c3c(nc4n3CCN4c3cc(C)cc(C)c3)n(C)c2=O)cc1 do in these assays?
TbPYK inhibitor: -6%

Results for Fc1ccc(CN2CCN(C(c3ccccc3)c3ccccc3)CC2)cc1 ?
Giardia FBPA inh-1: 25µM*; RE007 growth inh: -4%; LmPK inh: -6%; TbPYK inhibitor: -4%; SARS PLpro yeast: 4%; Giardia growth: inconclusive; Mammalian tox: 19%; Giardia FBPA inh-2: -1%; Rabbit FBPA inh: 12%; GAPDH coupling: -5%

How did Cc1nnc(NC(=O)CN2CCN(Cc3ccc(F)cc3Cl)CC2)s1 do in these assays?
Giardia FBPA inh-1: 3.2µM*; RE007 growth inh: -6%; LmPK inh: -4%; TbPYK inhibitor: 2%; SARS PLpro yeast: 5%; Giardia growth: 23%; Mammalian tox: -11%; Giardia FBPA inh-2: 6%; Rabbit FBPA inh: 6%; GAPDH coupling: 17%

What do the screens show for `OCCN(CCO)c1ccc2ccccc2c1`?
Giardia FBPA inh-1: 16µM*; RE007 growth inh: 8%; LmPK inh: 0%; TbPYK inhibitor: 1%; SARS PLpro yeast: 5%; Giardia growth: -17%[10.4 µM]; Mammalian tox: -18%; Giardia FBPA inh-2: 4µM*; Rabbit FBPA inh: inconclusive; GAPDH coupling: -26%

Results for O=C1C=C(N2CCCCC2)c2ccccc2C1=O ?
RE007 growth inh: -3%; TbPYK inhibitor: -7%

Results for CCc1nnc(N/N=C\c2ccc(OC(C)=O)c(OC)c2)n1N ?
Giardia FBPA inh-1: 16µM*; RE007 growth inh: -13%; LmPK inh: -2%; TbPYK inhibitor: -7%; SARS PLpro yeast: -4%; Giardia growth: -3%[38.3 µM]; Mammalian tox: -28%; Giardia FBPA inh-2: 3.7µM*; Rabbit FBPA inh: 5.2µM*; GAPDH coupling: 5.8µM*

How did O=c1c2sccc2n(Cc2cc(=O)n3cc(Cl)ccc3n2)c(=O)n1-c1ccccc1 do in these assays?
TbPYK inhibitor: 9%
